Shown are actives, neighbours in structure and some others; about 3.6% of the full set was active somewhere.
HSP90 refold inh: HSP90 inhibitors, primary screen, cell lysate, luminescence. Rabbit reticulocyte lysate, luciferase refolding luminescence, 3 h. inhibition, % at 5.6 µM. actives 0.91% (n = 290,000). AID 1789, 2009;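 active = inhibition above the screen-wide mean plus 3 SD, computed separately per campaign, cut at about 16% in these data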;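 note: inhibitors lower the luminescence because luciferase stays unfolded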
KKLEB tox: cytotoxicity in KKLEB CF airway cells, primary screen, cytotoxicity control for CF NF-kB inhibitor project, cell-based, uHTS, fluorescence assay plates | KKLEB CF airway cells viability, ATPlite luminescence, overnight; active compounds read low; cells stimulated with P. aeruginosa culture filtrate | activity change (cytotoxicity), % at 5 µM | actives 0.36% (n = 360,000) | AID 602141, 2011;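 active = corrected activity change at or below -50% at 5 µM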
Peg3 promoter: Peg3 promoter-driven luciferase inhibitors, primary screen, cell-based, HeLa, luciferase luminescence. HeLa PEG-Prom luciferase reporter, overnight. inhibition, % at 20 µM. actives 1.7% (n = 360,000);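 active = inhibition of at least 50% at 20 µM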
LGR2 inh: inhibitors of bursicon-induced LGR2 CRE-luciferase signal, primary screen, cell-based, HEK293, CRE-luciferase reporter, bursicon stimulation | Drosophila bursicon receptor LGR2 (rickets) | bursicon-stimulated, 4 h | inhibition, % at 9.99 µM | actives 0.35% (n = 380,000);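 active = drop in luminescence signal, shown as inhibition above about 50% in the replicate tests, limit read from the data, passing the limit was not always enough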;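 note: agonist challenge used bursicon conditioned medium at about half maximal strength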
CF NFkB block: inhibitors of PAF-induced NF-kB signaling, primary screen, cell-based, GFP fluorescence, uHTS | KKLEB NF-kB-GFP reporter, GFP fluorescence overnight | inhibition, % at 5 µM | actives 0.86% (n = 360,000) | AID 588850, 2011;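 active = at least 50% inhibition at 5 µM, scaled per plate between neutral and stimulator controls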;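 note: PAF is a Pseudomonas aeruginosa culture filtrate used as stimulus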
Mdm2 MdmX PPI: inhibitors of human Mdm2-MdmX association, primary screen, cell-based, luminescence, split luciferase, SaOS-2, uHTS; inhibition, % at 8 µM; AID 485346, 2010; SaOS-2 split-luciferase Mdm2/MdmX complementation; actives 3% (n = 330,000);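 active = inhibition of at least 50% at 8 µM in the primary screen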
Target sequence (O15151 whole entry, looked up): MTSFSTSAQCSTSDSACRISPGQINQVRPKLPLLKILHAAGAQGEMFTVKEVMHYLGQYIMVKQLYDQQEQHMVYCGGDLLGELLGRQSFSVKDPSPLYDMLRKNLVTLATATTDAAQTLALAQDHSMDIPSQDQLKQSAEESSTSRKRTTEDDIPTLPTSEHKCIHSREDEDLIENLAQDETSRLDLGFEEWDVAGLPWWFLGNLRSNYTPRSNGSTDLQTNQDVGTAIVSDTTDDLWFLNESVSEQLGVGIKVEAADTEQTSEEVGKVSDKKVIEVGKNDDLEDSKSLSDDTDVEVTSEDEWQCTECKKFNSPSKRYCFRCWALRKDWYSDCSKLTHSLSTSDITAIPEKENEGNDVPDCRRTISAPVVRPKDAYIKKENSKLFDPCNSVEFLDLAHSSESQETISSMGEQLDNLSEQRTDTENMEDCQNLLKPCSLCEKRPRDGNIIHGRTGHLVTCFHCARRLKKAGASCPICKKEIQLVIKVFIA
Target sequence (Q00987 whole entry, looked up): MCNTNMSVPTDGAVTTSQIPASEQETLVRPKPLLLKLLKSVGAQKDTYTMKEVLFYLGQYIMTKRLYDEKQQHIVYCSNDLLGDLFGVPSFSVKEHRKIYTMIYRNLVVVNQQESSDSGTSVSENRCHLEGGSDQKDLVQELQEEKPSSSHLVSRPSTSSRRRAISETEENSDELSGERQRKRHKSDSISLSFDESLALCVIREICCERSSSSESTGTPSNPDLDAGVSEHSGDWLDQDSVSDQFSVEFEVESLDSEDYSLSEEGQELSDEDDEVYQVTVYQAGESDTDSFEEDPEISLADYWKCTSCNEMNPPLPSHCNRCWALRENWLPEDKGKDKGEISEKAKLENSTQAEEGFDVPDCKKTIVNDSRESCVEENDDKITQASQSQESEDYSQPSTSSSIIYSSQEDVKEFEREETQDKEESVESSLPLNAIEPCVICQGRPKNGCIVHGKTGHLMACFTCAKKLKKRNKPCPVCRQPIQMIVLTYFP
Mdm2 MdmX conf: Mdm2-MdmX complex disruptors, retested hits, confirmation, luminescence, single concentration. shares compounds with Mdm2 MdmX PPI. Mdm2-MdmX binding, luminescent assay. inhibition, % at 8 µM. actives 55% (n = 10,000). AID 489028, 2010; in the data active = inhibition above about 40%
Full FLuc ctr: full-length luciferase signal inhibition, confirmation, counter-screen for Mdm2/MdmX interaction inhibitor project, cell-based, single concentration, SaOS-2; shares compounds with Mdm2 MdmX PPI; SaOS-2 full-length luciferase counterscreen, luminescence; inhibition, % at 8 µM; actives 77% (n = 6,200); AID 504607, 2011;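 active = mean inhibition at 8 µM reaching about 37%, which flags the compound as non-specific, limit read from the data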;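 note: p53-null SaOS-2 cells with luciferase driven by a doxycycline-inducible promoter; compound on cells about two nights before reading with doxycycline added after day one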
Numbers stand for hits; n = inactive; x = no result given.

SMILES | HSP90 refold inh | KKLEB tox | Peg3 promoter | LGR2 inh | CF NFkB block | Mdm2 MdmX PPI | Mdm2 MdmX conf | Full FLuc ctr
O=C(/C=C/c1cccc([N+](=O)[O-])c1)c1cccs1 | n | n | 99 | n | n | 74 | 57 | 74
COc1ccc(Cl)cc1NC(=O)CN(C)CC(=O)Nc1ccccc1N1CCOCC1 | n | n | n | n | n | 57.9 | 54.7 | 65.5
CNC[C@H]1Oc2ccc(NC(=O)Nc3c(C)noc3C)cc2C(=O)N([C@@H](C)CO)C[C@H]1C | x | x | x | n | x | x | x | x
O=C1CC(c2cccc(Br)c2)c2cc3c(cc2N1)CCC3 (stereo not drawn) | n | n | n | n | n | 67.0 | 41.9 | 67.9
COc1ccc(-c2ccc3c(c2)c(-c2cccs2)c(-c2cc(OC)cc(OC)c2)n3C)cc1 | x | n | n | n | n | n | x | x
CCN1C(=O)CC(c2ccccc2)N(C2CCCC2)c2nc(Nc3ccc(C(=O)NC4CCN(C)CC4)cc3OC)ncc21 (stereo not drawn) | x | n | 93.7 | x | n | 98.0 | 46.1 | 78.5
CCOc1ccc(C2Nc3ccc4ccccc4c3-c3c2c(=O)oc2ccccc32)cc1 (stereo not drawn) | n | n | n | x | n | 68 | n | x
Cc1c(C(=O)NCc2ccccc2)oc2ccc(S(=O)(=O)N3CCC4(CC3)OCCO4)cc12 | n | n | n | x | n | n | x | x
Cc1ccc(C(=O)NC(C)c2nc3ccccc3n2CC(=O)Nc2c(C)cc(C)cc2C)cc1 (stereo not drawn) | n | x | x | x | x | n | x | x
CCOC(=O)c1c(C(F)(F)F)cc(-c2ccc(F)cc2)nc1C | n | n | n | n | n | n | x | x
O=C(COC(=O)c1n[nH]c2ccccc12)NC(=O)NC1CCCC1 | n | n | n | x | n | n | x | x
CCCCSc1nc(N)nc2c1ncn2C1OC(CO)C(O)C1O (stereo not drawn) | x | n | n | x | n | x | x | x
Cc1cc(/C=C2/C(=O)NN(c3ccccc3)C2=O)c(C)n1-c1ccc(O)cc1 | n | n | n | n | n | 51.8 | 75.5 | 115.7
COc1ccccc1N1CCN(C(=O)c2ccc(-c3ccc(Cl)cc3)o2)CC1 | x | n | n | n | n | 56 | 56 | 59
COc1ccc(-c2ccc3c(c2)S(=O)(=O)c2cccc(C(=O)NC4CCCC4)c2C3=O)cc1OC | x | n | n | n | n | n | x | x
O=C(N[C@@H]1CC[C@@H](CC(=O)N2CCOCC2)O[C@H]1CO)c1ccccn1 | x | x | x | n | x | x | x | x
CO[C@H]1CN(C)C(=O)c2cc(NC(=O)c3ccccc3)ccc2OC[C@H](C)N(CC2CC2)C[C@H]1C | x | x | x | n | x | x | x | x
Clc1nc2c(-c3ccccc3)nnn2c2ccccc12 | n | n | 103 | n | n | 100 | 55 | 51
C[C@H]1CN([C@@H](C)CO)C(=O)Cc2cc(NC(=O)NC3CCCCC3)ccc2O[C@H]1CN(C)C(=O)Nc1ccc(C(F)(F)F)cc1 | x | x | x | n | x | x | x | x
c1ccc(-c2oc3ncnc(NCCCn4ccnc4)c3c2-c2ccccc2)cc1 | n | n | n | n | n | n | x | x
CCCCn1c(=N)n(CC(=O)c2ccc([N+](=O)[O-])cc2)c2ccccc21 | n | x | x | n | x | 54.9 | n | x
CC1(C)C[C@H]2C3=CCC4[C@@]5(C)CC[C@H](O[C@@H]6O[C@H](C(=O)O)[C@@H](O)[C@H](O)[C@H]6O)[C@@](C)(CO)C5CC[C@@]4(C)[C@]3(C)C[C@H](O)[C@@]2(CO)[C@@H](O)[C@@H]1O (stereo partly drawn) | x | n | n | n | n | n | x | x
Cc1ccc(NC(=O)Nc2nnc(CSCCOc3ccc(Cl)cc3)s2)cc1 | n | n | n | x | n | n | x | x
CC(C)C(=O)N1CCN(c2ccc(NC(=O)c3ccc([N+](=O)[O-])o3)cc2)CC1 | n | n | 112 | n | 90 | 72 | 52 | n
Cc1nc(C(=O)Nc2ccccc2)sc1C1(C)CC(c2cccc([N+](=O)[O-])c2)=NO1 (stereo not drawn) | x | n | n | n | n | 85.4 | 63.1 | 49.5
SMILES | HSP90 refold inh | KKLEB tox | Peg3 promoter | LGR2 inh | CF NFkB block | Mdm2 MdmX PPI | Mdm2 MdmX conf | Full FLuc ctr
COc1ccc(Cc2nnc(N/N=C/c3ccc(O)cc3O)[nH]c2=O)cc1OC | n | n | n | n | n | 56 | 44 | 50
N#Cc1c(N)nc(SCC(=O)NCCc2ccccc2)c(C#N)c1-c1cccs1 | n | n | n | x | n | 63.0 | n | x
O=c1c2ccc(Cl)cc2nc(-c2cccc(C(F)(F)F)c2)n1O | n | n | 52.1 | n | n | 88.0 | n | x
COC(=O)[C@@]12CCCCN1[C@H](c1ccc(-c3ccc(F)cc3)cc1)[C@H]1C(=O)N(C)C(=O)[C@H]12 | x | n | n | n | n | 63.6 | 46.2 | 48.4
CC(C)C[C@@H](CN1CCCC1CN1C(=S)NC[C@@H]1Cc1ccccc1)N1C[C@H](Cc2ccc(O)cc2)N(CCc2ccccc2)C1=S (stereo partly drawn) | x | x | x | n | x | x | x | x
Cn1nccc1C(=O)N/N=C/c1c(O)ccc2ccccc12 | n | n | n | n | n | 82 | 80 | n
O=C(c1cnccn1)N1CC(=O)N2[C@@H](CO)[C@@H](c3ccc(C#CCc4ccccc4)cc3)[C@@H]2C1 | x | x | x | n | x | x | x | x
O=c1oc2ccccc2c(O)c1Cc1cc(Cl)c2cccnc2c1O | n | n | n | n | n | n | x | x
CCc1ccccc1NC(=O)CN1CCN(C(=O)CNC(=O)c2ccc(-c3ccccc3)cc2)CC1 | x | n | n | n | n | 50.5 | n | x
CO[C@@H]1CN(C)C(=O)c2ccc(NC(=O)Nc3cccc(F)c3)cc2OC[C@H](C)NC[C@H]1C | x | x | x | n | x | x | x | x
C[C@H](CO)N1C[C@H](C)[C@H](CN(C)C(=O)Nc2ccccc2)Oc2c(NC(=O)c3nc4ccccc4s3)cccc2C1=O | x | x | x | n | x | x | x | x
O=C(CC1C[C@H](C(=O)N2CCOCC2)[C@@]2(CCC3CCCC3)c3[nH]c4ccccc4c3CCN2C1=O)NCCN1CCOCC1 (stereo partly drawn) | x | n | n | n | n | n | x | x
Cn1cc(/C=C2/SC(=O)N(CC(=O)Nc3ccc4c(c3)OCO4)C2=O)c2ccccc21 | n | -65.5 | n | x | 58.5 | 64.2 | n | x
C[C@@H]1CN([C@@H](C)CO)C(=O)Cc2cc(NC(=O)C3CC3)ccc2O[C@@H]1CN(C)C(=O)Nc1ccc(C(F)(F)F)cc1 | x | x | x | n | x | x | x | x
O=C(c1ccc(Br)cc1)C(CN1CCOCC1)c1ccccc1 (stereo not drawn) | n | -64.5 | n | n | 62.1 | 91.0 | 56.1 | n
O=C(Cn1cnc2c(OCc3ccccc3)ncnc21)N[C@H](CO)Cc1cc2ccccc2[nH]1 | x | n | n | n | n | 51 | n | x
